Assay outcomes: PubChem, The Scripps Research Institute Molecular Screening Center
DAX1 inh-1: blocks DAX1 repression of SF-1 activated StAR promoter; HEK293T StAR-luciferase reporter, SF-1/DAX-1 repression relief; 1.1% of 370,000 active; AID 652010; inhibition, % at 6.8 µM;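 active means inhibition above the mean over all tested compounds plus 3 SD, cut at about 3.6% in these data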;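 further: 0% = DAX-1 cells with DMSO and 100% = cells lacking DAX-1 with DMSO; higher inhibition means more luminescence from relief of DAX-1 repression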
hgDAF-12 ag: hgDAF-12 agonism, primary luciferase screen. HEK293 GAL4-hgDAF12 UAS-luciferase reporter, agonist luminescence; normalized to butyrate control. activation, % at 6.8 µM. 1.8% of 370,000 active. AID 687014;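 active means activation above a cutoff set at the mean of all screened compounds plus 3 SD, cut at about 10% in these data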;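 further: 0% = DMSO wells and 100% = sodium butyrate wells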
ssDAF12 agonist: S. stercoralis DAF-12 activation, primary screen; HEK293 ssDAF-12/GRIP1 lit1-tk-luc reporter, luminescence; % of 3 µM dafachronic acid response; activation, % at 6.8 µM; 1% of 370,000 active; AID 652126;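 active means activation above the mean over all tested compounds plus 3 SD, cut at about 0.9% in these data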;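 further: 0% = DMSO-only wells and 100% = 3 µM delta7-dafachronic acid wells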
hcDAF12 agonist: H. contortus DAF-12 activation, primary screen; HEK293 hcDAF-12 lit1-tk-luc reporter, luminescence; 0% DMSO, 100% Δ7-dafachronic acid; activation, % at 6.8 µM; 1.4% of 370,000 active; AID 652067;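 active means activation above the mean of all tested compounds plus 3 SD, cut at about 5.5% in these data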;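 further: 100% = response to 3 µM Δ7-dafachronic acid high control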
SMARCA2 activ: SMARCA2 function activation, primary screen | MG213 cells, MMTV-luciferase reporter, dexamethasone, overnight | activation, % at 9.1 µM | 1% of 370,000 active | AID 652017; in the data active means activation above about 7.8%;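 further: 0% = vehicle wells and 100% = reference activator wells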
DAX1 inh-2: NR0B1 (DAX1) inhibition; HEK293 Gal4-DAX1 luciferase reporter, luminescence; inhibition, % at 6.75 µM; 0.99% of 340,000 active; AID 504766;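 active means inhibition above the mean over all tested compounds plus 3 SD, cut at about 4.2% in these data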;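 further: 0% = DAX1-transfected cells with DMSO and 100% = empty-vector control cells with DMSO; inhibition shows as a rise in luminescence from relieved DAX1 repression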
Target sequence (P51843 207-470 limits assumed): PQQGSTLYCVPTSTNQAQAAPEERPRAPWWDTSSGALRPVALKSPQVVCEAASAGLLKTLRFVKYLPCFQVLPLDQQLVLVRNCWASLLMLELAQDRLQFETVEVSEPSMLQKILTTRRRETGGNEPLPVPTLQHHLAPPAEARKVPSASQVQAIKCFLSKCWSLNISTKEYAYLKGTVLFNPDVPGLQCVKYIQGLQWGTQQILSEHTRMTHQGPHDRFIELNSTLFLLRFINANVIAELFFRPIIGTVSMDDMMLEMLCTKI
* marks the source's active call; other numbers are inactive results; x = no result given. A selection: hits, their analogues and other compounds. The true share with any hit is near 4.8%.

SMILES	DAX1 inh-1	hgDAF-12 ag	ssDAF12 agonist	hcDAF12 agonist	SMARCA2 activ	DAX1 inh-2
C#CCNC[C@@H]1CSCCS(=O)(=O)N1	0.7	-0.9	0.9*	-1.4	-0.9	x
Cc1ccc2nc(SCC(=O)N3CCOCC3)[nH]c2c1	2.7	8.2	0.0	2.4	1.1	0.7
Cc1cc(C(=O)CSc2nnnn2C)c(C)n1C1CC1	1.0	11.8*	-0.6	1.6	2.0	1.8
Cc1cc(=O)[nH]c(N/N=C/c2ccc(F)cc2)n1	0.2	-0.4	1.3*	-0.6	-0.5	1.4
COc1ccccc1N/N=C(\C#N)C(=N)N1CCOCC1	0.9	-2.2	-0.9	-0.8	-0.3	0.9
O=C(O)c1ccc(Nc2nc(-c3ccc([N+](=O)[O-])cc3)nc3ccccc23)cc1	1.0	1.1	-0.6	5.6*	0.4	-0.3
COc1cc(NS(=O)(=O)c2ccc(NC(=O)COc3ccccc3C)cc2)nc(OC)n1	1.2	1.4	-0.3	-1.2	-1.5	0.2
CC(/C=N/NC(=O)c1n[nH]c2c1CCC2)=C\c1ccccc1	3.5	2.4	0.2	3.4	5.2	-0.1
COc1cccc2c1C(=O)c1c(O)c3c(c(O)c1C2=O)C[C@@](O)(C(=O)CO)C[C@@H]3O[C@H]1C[C@H](N)[C@H](O)[C@H](C)O1	-5.9	-6.7	2.2*	5.4	-12.1	-2.7
O=C(Nc1cccc(C(=O)Nc2ccc(F)cc2F)c1)c1ccccc1	-0.5	-0.5	-1.3	-2.8	-0.6	7.2*
CCOc1ccc(Nc2nc(-c3cccnc3)cs2)cc1	1.5	7.7	0.5	3.7	6.2	6.2*
c1ccc2c(c1)NC1(CCCCCC1)n1c-2nc2ccccc21	2.2	9.6	-0.9	3.3	7.4	1.4
Cc1ccc(SCC(=O)NCCc2ccccc2)cc1	-0.1	-1.1	1.7*	0.1	1.1	0.9
N#Cc1ccc(S(=O)(=O)N2CCCc3nc(-c4ccc(F)cc4)ccc32)cc1	-0.3	0.3	1.7*	4.0	-2.4	x
CCc1ccc(/C(C)=N/NC(=O)c2c[nH]c3ccccc23)s1	0.5	3.9	1.1*	6.5*	2.2	0.1
CC(C)CCSc1nc2ccccc2[nH]1	1.7	13.0*	-0.9	1.5	5.0	3.8
CC(C(=O)Nc1ccc2c(c1)OCCO2)N(C)Cc1c(F)cccc1Cl (stereo not drawn)	0.6	-0.9	-0.5	-1.8	-1.2	4.5*
CC(=O)Nc1ccc(NC(=O)CSc2nc3ccccc3o2)cc1	0.4	7.1	-0.4	0.3	3.2	-0.5
CCc1ccc(C(=O)COC(=O)c2cccs2)cc1	1.8	9.7	-0.5	0.2	5.5	0.5
Cc1cc(=O)nc2c3ccccc3n(CC(=O)NC3CCCCC3)n12	-0.2	0.6	-0.4	4.7	0.0	0.7
Cn1cc(C(=O)N2CCN(c3ccccc3)CC2)c(=O)c2cc(S(=O)(=O)N3CCOCC3)ccc21	-0.1	0.9	-1.4	3.5	-1.6	0.5
C[C@@H]1CCCCO[C@@H](CN(C)C(=O)Nc2ccc3c(c2)OCO3)[C@@H](C)CN([C@H](C)CO)C(=O)c2cc(N(C)C)ccc2O1	-0.4	0.4	-1.2	-0.4	-4.4	4.3*
CS/C(N)=N/N=C/c1cc(Br)cc(Br)c1O	0.6	4.5	-1.3	0.1	-1.4	-1.5
Cc1c(NC(=O)COC(=O)c2cccn2C)c(=O)n(-c2ccccc2)n1C	0.6	0.2	-0.7	0.6	-1.9	4.4*
Cc1ccc(NC(=O)CN2CCC(NC(=O)c3cccc(F)c3)CC2)cc1C	-0.2	-2.3	-1.5	-1.1	-0.8	4.1
SMILES	DAX1 inh-1	hgDAF-12 ag	ssDAF12 agonist	hcDAF12 agonist	SMARCA2 activ	DAX1 inh-2
CC1CCCCC12NC(=O)N(CC(=O)NCc1ccccc1)C2=O (stereo not drawn)	0.5	2.6	-1.3	0.7	-1.3	0.3
N/C(=N\O)c1ccc(Oc2ccccc2Cl)c([N+](=O)[O-])c1	-0.8	2.6	-1.9	-0.9	-2.0	5.4*
CCOC(=O)[C@]12CCCC=C1N(Cc1ccco1)C(=O)[C@H](CC(=O)NCCCN1CCCC1=O)C2	-1.2	-0.4	-0.4	0.1	-2.5	x
O=C(O)COCc1nc2ccccc2s1	0.5	0.5	-1.2	-0.2	-1.6	1.8
COc1ccc2nc(-c3ccccc3)[nH]c2c1	3.5	12.8*	-0.1	4.9	5.3	0.8
COc1ccccc1C1=NOC(Cn2c(NCCOCCO)nc3c2c(=O)n(C)c(=O)n3C)C1 (stereo not drawn)	0.2	2.0	-1.8	0.7	3.2	x
COc1ccc(NC(=O)c2cc3ccccc3o2)cc1OC	0.8	5.1	-0.7	-0.2	1.2	3.2
O=C(N/N=C/c1cccc(OC(=O)N2CCOCC2)c1)c1cccs1	1.0	10.9*	-1.1	3.7	1.3	0.8
Cn1c(-c2ccc(F)cc2)cnc1SCC(=O)N1CCCCC1	2.1	12.5*	0.3	2.8	3.8	0.6
COc1ccccc1CCNC(=O)C(=O)NCC1OCCN1S(=O)(=O)c1cc(F)ccc1F (stereo not drawn)	-5.5	-3.1	-1.4	-1.4	-0.6	0.5
CN(CC(=O)NCCc1ccc(F)cc1)Cc1cccs1	0.0	6.7	-1.5	0.2	7.8*	0.0
CCCN(CCC)C(=O)Cn1c2ccccc2c2nc(=O)cc(C)n21	0.6	-0.7	1.1*	4.4	-2.1	-0.8
N#Cc1ccc(S(=O)(=O)N2CCCc3nc(-c4ccc(Br)cc4)ccc32)cc1	-0.8	1.4	1.4*	1.1	5.7	x
COc1ccc(CNC(=O)c2ccc(CS(=O)(=O)c3ccc(Br)cc3)o2)cc1	-1.3	3.1	-1.4	-2.3	-0.7	6.2*
c1ccc2c(c1)NC1(CCCCC1)n1c-2nc2ccccc21	1.5	10.6*	-0.7	3.7	0.6	0.8
CCOC(=O)c1c(C)[nH]c(C)c1S(=O)(=O)NCCc1sccc1C	2.1	1.9	-1.3	-1.2	-3.5	0.7
Nc1ccc(N=Nc2ccccc2)cc1[N+](=O)[O-]	1.9	12.1*	3.0*	5.6*	2.9	2.1
CCN(C(=O)CN1C(=O)S/C(=C\C=C\c2ccccc2)C1=O)C1CCS(=O)(=O)C1 (stereo not drawn)	1.1	-0.5	-0.9	1.4	0.8	-0.4
CSC(=S)NN=C(C)c1cccc(C)n1	0.2	2.5	0.7	6.0*	3.8	-0.7
CNc1snc(C)c1C(=O)OC(C)C(=O)NCc1ccccc1 (stereo not drawn)	0.7	-2.6	-0.8	0.8	-4.0	0.2
CC(C)(C)c1ccc(OCc2ccc(C(=O)N3CCOCC3)o2)cc1	0.3	-3.0	-1.5	-0.3	3.1	-0.7
O=C(COc1ccc(Br)cc1Cl)NC(=O)NC1CCCC1	2.0	10.2	0.1	1.7	4.4	0.7
